According to PubChem BioAssay (Tox21):
Results filed as inconclusive are left out. Calls of active or inactive are those of the source. Unless noted, the call rests on the fitted dose curve; in most records, active means well fitted curve in the direction sought with a large enough effect in the repeat runs; inconclusive means weak or mixed curves; inactive means no such curve, though single readings can be large; an effect the other way counts as inactive or inconclusive.

How the values were obtained:
[1] = qHTS RealTime-Glo MT Cell Viability Assay in HEK293 cells - 0 hour (AID 1224880); further: top concentration of the series differs between compounds; nearly all actives have a fitted effect of over 45% in size
Method in brief: (§1)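 600 cells/well were plated with the nonlytic NanoLuc/prosubstrate reagent, pre-incubated 5 h, then given 23 nL of compound in DMSO. Incubation at 37 C for 40 h, with luminescence from viable-cell-reduced substrate read repeatedly from 0 h.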

[2] = A CellTox Green Cytotoxicity Assay to monitor cytotoxicity in HEK293 cells - 32 hour (AID 1224881); further: nearly all actives have a fitted effect of over 40% in size
Method in brief: (§2)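 HEK293 cells, 600/well, were preincubated 5 hours and then exposed to compounds at 37 C for up to 40 hours. A cell-impermeant cyanine dye staining dead-cell DNA was read by fluorescence at 0, 8, 16, 24, 32 and 40 h time points.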

[3] = A CellTox Green Cytotoxicity Assay to monitor cytotoxicity in HepG2 cells - 0 hour (AID 1224882); further: nearly all actives have a fitted effect of over 35% in size
Method in brief: (§3)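 HepG2 cells, 600/well, preincubated 5 h with CellTox Green dye, then exposed to Tox21 compounds in DMSO at 37 C for up to 40 h. Dead-cell DNA fluorescence read at the indicated time point.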

[4] = A CellTox Green Cytotoxicity Assay to monitor cytotoxicity in HEK293 cells - 8 hour (AID 1224884); further: nearly all actives have a fitted effect of over 35% in size
Method in brief: as §2

[5] = qHTS RealTime-Glo MT Cell Viability Assay in HepG2 cells - 16 hour (AID 1224885); further: nearly all actives have a fitted effect of over 50% in size
Method in brief: (§4)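 Compound treatment began 5 h after plating HepG2 cells (600/well) with NanoLuc luciferase and prosubstrate. Plates stayed at 37 C for 40 h; luminescence was captured at six time points, 0 h through 40 h.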

[6] = qHTS RealTime-Glo MT Cell Viability Assay in HEK293 cells - 24 hour (AID 1224886); further: top concentration of the series differs between compounds; nearly all actives have a fitted effect of over 50% in size
Method in brief: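 Quantitative high-throughput screen of the Tox21 10K library in HEK293: cells and RealTime-Glo reagents plated together, compound added at 5 h, luminescence monitored through 40 h at 37 C.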

[7] = qHTS RealTime-Glo MT Cell Viability Assay in HEK293 cells - 8 hour (AID 1224887); further: top concentration of the series differs between compounds; nearly all actives have a fitted effect of over 50% in size
Method in brief: as §1

[8] = A CellTox Green Cytotoxicity Assay to monitor cytotoxicity in HEK293 cells - 16 hour (AID 1224888); further: nearly all actives have a fitted effect of over 35% in size
Method in brief: as §2

[9] = qHTS RealTime-Glo MT Cell Viability Assay in HepG2 cells - 0 hour (AID 1224889); further: nearly all actives have a fitted effect of over 50% in size
Method in brief: as §4

[10] = A CellTox Green Cytotoxicity Assay to monitor cytotoxicity in HepG2 cells - 8 hour (AID 1224890); further: nearly all actives have a fitted effect of over 45% in size
Method in brief: as §3

[11] = qHTS assay to identify small molecule antagonists of the androgen receptor (AR) signaling pathway using the MDA cell line in the presence of 0.5 nM R1881 - cell viability counter screen (AID 1259242); further: nearly all actives have a fitted effect of over 45% in size
Method in brief: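 MDA-kb2 cells (MMTV-luciferase, AR/GR responsive) were treated with compounds plus 0.5 nM R1881 (final) for 16 hr at 37C, 0% CO2. Viability was then read in the same wells as live-cell protease fluorescence (CellTiter-Fluor, 30 min).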

[12] = qHTS assay to identify small molecule HDAC inhibitors (AID 1259364); further: top concentration of the series differs between compounds; nearly all actives have a fitted effect of over 45% in size
Method in brief: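 Wild-type HCT-116 cells, plated overnight at 37 C, exposed to compounds 2 hr at 37 C; luminogenic HDAC-Glo substrate then added 30 min at room temperature. Luminescence reports relative endogenous class I/II HDAC activity.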

[13] = qHTS assay to identify small molecule HDAC inhibitors - cell viability counter screen (AID 1259365)
Method in brief: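 After overnight seeding at 1,500 cells per well, wild-type HCT-116 cultures took up compounds in DMSO for 2hr at 37 C. Viable cell content came from luminescence with CellTiter-Glo.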

[14] = qHTS assay to identify small molecule agonists of the sonic hedgehog signaling (Shh) pathway - cell viability counter screen (AID 1259366); further: nearly all actives have a fitted effect of over 50% in size
Method in brief: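 Same-well cytotoxicity read. Gli1-Luc reporter 3T3 cells; compounds 24hr, 37C/5% CO2; CellTiter-Fluor fluorescence.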

[15] = qHTS assay to identify small molecule antagonists of the sonic hedgehog signaling (Shh) pathway - cell viability counter screen (AID 1259367); further: nearly all actives have a fitted effect of over 55% in size
Method in brief: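 Using CellTiter-Fluor, viability of Gli1-Luc reporter 3T3 cells is read by fluorescence in the wells used for the Shh luciferase assay. Treatment lasts 23 hr with conditioned medium, then reagent 1 hr at 37C.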

[16] = qHTS assay to identify small molecule antagonists of the estrogen receptor alpha (ER-alpha) signaling pathway using the BG1 cell line in the presence of 0.1 nM 17-beta-estradiol - cell viability counter screen (AID 1259241); further: nearly all actives have a fitted effect of over 40% in size
Method in brief: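 Estradiol-stimulated (0.1 nM) VM7Luc4E2 cells exposed to compounds 22 hr; viability measured by fluorescence of cleaved CellTiter-Fluor substrate after 30 min.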

[17] = biological target: Estrogen receptor (Homo sapiens) (UniProt P03372); experiment: qHTS assay to identify small molecule antagonists of the estrogen receptor alpha (ER-alpha) signaling pathway using the BG1 cell line in the presence of 0.1 nM 17-beta-estradiol (AID 1259244); further: nearly all actives have a fitted effect of over 50% in size
Method in brief: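 VM7Luc4E2 cells (endogenous full-length ER-alpha, 4×ERE-luciferase), kept 5 days in phenol red-free, charcoal-stripped FBS medium; 4,000 cells/well. Compounds added with 0.1 nM (final) 17beta-estradiol, 22 hr at 37C; luminescence read with ONE-Glo after 30 min.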

[18] = qHTS assay to identify small molecule phospholipidosis (PLD) inducers (AID 1259344; active means well fitted curve in the direction sought with a large enough effect; an effect the other way counts as inactive or inconclusive)
Method in brief: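 Fluorescent phospholipid staining (LipidTOX Red) measured by automated microscopy in fixed HepG2 cells after 24 h treatment; nuclei counterstained with Hoechst 33342; amiodarone as reference inducer.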

[19] = A CellTox Green Cytotoxicity Assay to monitor cytotoxicity in HepG2 cells - 32 hour (AID 1224883); further: nearly all actives have a fitted effect of over 50% in size
Method in brief: as §3

[20] = biological target: Androgen receptor (Homo sapiens) (UniProt P10275); experiment: qHTS assay to identify small molecule antagonists of the androgen receptor (AR) signaling pathway using the MDA cell line in the presence of 0.5 nM R1881 (AID 1259243); further: nearly all actives have a fitted effect of over 50% in size
Method in brief: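 MDA-kb2 cells (MMTV-luciferase, responsive to AR and GR) at 3,000/well, rested 5 h at 37C, 0% CO2, then given compounds plus 0.5 nM R1881 (final) for 16 hr. Luciferase read with ONE-Glo after 30 min at room temperature.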
On the % scale 0 is the no-effect control and ±100 the full control effect.

Androgen receptor (Homo sapiens), sequence (P10275 whole entry, looked up): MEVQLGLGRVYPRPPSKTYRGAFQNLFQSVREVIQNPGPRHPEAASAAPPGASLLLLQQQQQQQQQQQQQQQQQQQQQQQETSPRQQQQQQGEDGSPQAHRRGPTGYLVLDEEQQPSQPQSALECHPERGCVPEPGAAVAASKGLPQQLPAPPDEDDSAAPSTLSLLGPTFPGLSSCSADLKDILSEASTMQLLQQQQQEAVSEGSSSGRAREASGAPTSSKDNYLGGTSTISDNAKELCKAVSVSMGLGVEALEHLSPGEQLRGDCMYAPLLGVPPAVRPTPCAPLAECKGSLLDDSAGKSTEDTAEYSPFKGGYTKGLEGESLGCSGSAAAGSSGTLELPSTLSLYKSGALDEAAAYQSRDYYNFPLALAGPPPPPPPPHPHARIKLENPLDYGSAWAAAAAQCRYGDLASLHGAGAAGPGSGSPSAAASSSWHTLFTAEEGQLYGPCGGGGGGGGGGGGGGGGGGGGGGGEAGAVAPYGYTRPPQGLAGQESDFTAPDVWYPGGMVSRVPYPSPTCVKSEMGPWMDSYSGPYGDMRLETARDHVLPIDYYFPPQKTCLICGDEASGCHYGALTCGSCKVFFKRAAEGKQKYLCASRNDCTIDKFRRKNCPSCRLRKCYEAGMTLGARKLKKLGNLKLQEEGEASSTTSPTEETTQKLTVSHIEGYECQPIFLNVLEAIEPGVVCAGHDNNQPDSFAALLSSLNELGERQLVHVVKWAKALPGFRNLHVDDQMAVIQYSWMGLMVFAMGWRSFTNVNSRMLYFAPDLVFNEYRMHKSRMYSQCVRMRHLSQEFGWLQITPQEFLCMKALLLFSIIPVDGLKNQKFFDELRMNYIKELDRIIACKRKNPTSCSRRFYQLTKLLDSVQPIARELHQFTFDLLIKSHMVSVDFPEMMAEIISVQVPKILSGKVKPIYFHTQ
Estrogen receptor (Homo sapiens), sequence (P03372 whole entry, looked up): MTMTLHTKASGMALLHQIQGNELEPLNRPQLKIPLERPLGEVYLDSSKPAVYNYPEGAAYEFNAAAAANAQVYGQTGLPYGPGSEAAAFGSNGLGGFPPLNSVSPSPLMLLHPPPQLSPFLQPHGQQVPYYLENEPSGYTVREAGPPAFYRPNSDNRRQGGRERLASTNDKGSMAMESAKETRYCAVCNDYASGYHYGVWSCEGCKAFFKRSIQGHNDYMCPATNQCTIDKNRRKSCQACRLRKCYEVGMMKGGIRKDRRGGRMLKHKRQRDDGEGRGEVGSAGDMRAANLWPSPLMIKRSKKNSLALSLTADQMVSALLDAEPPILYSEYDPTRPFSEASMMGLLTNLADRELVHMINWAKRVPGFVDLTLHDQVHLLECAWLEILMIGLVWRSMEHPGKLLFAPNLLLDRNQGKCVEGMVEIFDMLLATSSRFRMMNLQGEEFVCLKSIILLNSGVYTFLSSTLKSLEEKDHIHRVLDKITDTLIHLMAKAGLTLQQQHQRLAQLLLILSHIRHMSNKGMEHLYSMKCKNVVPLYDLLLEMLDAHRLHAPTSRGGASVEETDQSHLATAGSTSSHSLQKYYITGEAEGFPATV

CC(C)c1ccc(O)cc1
inactive: outcome [1] | Potency [2] | outcome [3] | Potency [4] | Potency [5] | Potency [6] | Potency [7] | Potency [8] | outcome [9] | Potency [10] | Potency [11] | Potency [12] | outcome [13] | Potency [14] | Potency [15]

Cc1ccc(Cl)c(O)c1
inactive: outcome [1] | Potency [2] | outcome [3] | Potency [4] | Potency [5] | Potency [6] | Potency [7] | Potency [8] | outcome [9] | Potency [10] | outcome [16] | Potency [11] | Potency [17] | Potency [18] | Potency [12] | outcome [13] | Potency [14] | Potency [15]

CC(O)CCl (stereo unspecified)
inactive: outcome [1] | Potency [2] | Potency [19] | Potency [4] | Potency [5] | Potency [6] | Potency [7] | Potency [8] | outcome [9] | Potency [10] | outcome [16] | Potency [11] | Potency [17] | Potency [12] | outcome [13] | Potency [14] | Potency [15]

O=C(O)C(F)(F)C(F)(F)C(F)(F)C(F)(F)C(F)(F)C(F)(F)F
inactive: outcome [1] | Potency [2] | outcome [3] | Potency [4] | Potency [5] | Potency [6] | Potency [7] | Potency [8] | outcome [9] | Potency [10] | outcome [16] | Potency [11] | Potency [12] | outcome [13] | Potency [14] | Potency [15]

CC(Cc1ccccc1)NCCCCl (stereo unspecified)
inactive: Potency [2] | outcome [3] | Potency [19] | Potency [4] | Potency [5] | Potency [6] | Potency [7] | Potency [8] | outcome [9] | Potency [10] | outcome [16] | Potency [11] | Potency [20] | Potency [17] | outcome [13] | Potency [14] | Potency [15]

CCOC(=O)NC(C)(C)Cc1ccc(Cl)cc1
inactive: outcome [1] | Potency [4] | Potency [5] | Potency [6] | Potency [7] | Potency [8] | outcome [9] | Potency [10] | outcome [16] | Potency [11] | Potency [17] | PLD induction [18] 18.3% [at 1.53 µM] | outcome [13] | Potency [14] | Potency [15]

CN(CCO)CCO
inactive: outcome [1] | Potency [2] | Potency [19] | Potency [4] | Potency [5] | Potency [6] | Potency [7] | Potency [8] | outcome [9] | Potency [10] | outcome [16] | Potency [11] | Potency [12] | outcome [13] | Potency [14] | Potency [15]

Brc1c(Br)c(Br)c(Br)c(Br)c1Br
inactive: activity change, negative = cytotoxicity [1] 0% [at 6.97 µM] | cytotoxicity increase [2] 4.45% [at 6.97 µM] | cytotoxicity increase [19] 0.204% [at 6.97 µM] | cytotoxicity increase [4] 12.9% [at 6.97 µM] | activity change, negative = cytotoxic [5] -8.35% [at 6.97 µM] | activity change [8] 4.52% [at 6.97 µM, hits give high values] | activity change, negative = cytotoxicity [9] 0.505% [at 6.97 µM] | cytotoxicity increase [10] -4.76% [at 6.97 µM] | activity change, negative = cytotoxicity [16] -4.2% [at 8.39 µM] | viability change, negative = cytotoxic [11] 7.8% [at 8.39 µM] | activity change, negative = inhibition [17] 3.5% [at 8.39 µM] | activity change, negative = inhibition [12] 4.51% [at 8.39 µM] | activity change, negative = cytotoxicity [13] 1.6% [at 8.39 µM] | viability change, negative = cytotoxic [14] 2.28% [at 8.39 µM] | viability change, negative = cytotoxic [15] 1.61% [at 8.39 µM]

CNC(=O)O/N=C(/CSC)C(C)(C)C
inactive: outcome [1] | Potency [2] | Potency [4] | Potency [5] | Potency [6] | Potency [7] | Potency [8] | outcome [9] | Potency [10] | Potency [11] | Potency [20] | Potency [17] | outcome [13] | Potency [14] | Potency [15]

CCC1(CC)C(=O)C=CNC1=O
inactive: Potency [2] | outcome [3] | Potency [19] | Potency [4] | Potency [5] | Potency [6] | Potency [7] | Potency [8] | outcome [9] | Potency [10] | outcome [16] | Potency [11] | Potency [17] | Potency [18] | Potency [12] | Potency [14] | Potency [15]

C[C@H](N)C(=O)c1ccccc1
inactive: Potency [2] | outcome [3] | Potency [19] | Potency [4] | Potency [5] | Potency [6] | Potency [7] | Potency [8] | outcome [9] | Potency [10] | outcome [16] | Potency [11] | Potency [20] | Potency [17] | Potency [18] | Potency [12] | outcome [13] | Potency [14] | Potency [15]

c1ccc2c(c1)CCNC2
inactive: outcome [1] | Potency [2] | Potency [4] | Potency [5] | Potency [7] | Potency [8] | outcome [9] | Potency [10] | outcome [16] | Potency [11] | Potency [12] | outcome [13] | Potency [14] | Potency [15]

CC1N=C(N)OC1c1ccccc1 (stereo unspecified)
inactive: Potency [2] | outcome [3] | Potency [19] | Potency [4] | Potency [5] | Potency [6] | Potency [7] | Potency [8] | outcome [9] | Potency [10] | outcome [16] | Potency [11] | Potency [17] | Potency [18] | Potency [12] | outcome [13] | Potency [14] | Potency [15]

[O-][Br+2]([O-])O
inactive: outcome [1] | Potency [2] | Potency [19] | Potency [4] | Potency [5] | Potency [7] | Potency [8] | outcome [9] | Potency [10] | outcome [16] | Potency [11] | Potency [20] | Potency [17] | Potency [12] | outcome [13] | Potency [14] | Potency [15]

CN=CNc1ccc(C)cc1C
inactive: outcome [1] | Potency [2] | Potency [19] | Potency [5] | Potency [6] | Potency [7] | Potency [8] | outcome [9] | Potency [10] | outcome [16] | Potency [11] | Potency [17] | Potency [12] | outcome [13] | Potency [14] | Potency [15]

CC(C)N(Cc1ccccc1)C(=O)C(C)(C)C
inactive: outcome [1] | Potency [2] | Potency [4] | Potency [5] | Potency [6] | Potency [7] | Potency [8] | outcome [9] | Potency [10] | outcome [16] | Potency [11] | Potency [20] | Potency [12] | outcome [13] | Potency [14] | Potency [15]
